Source: PubChem BioAssay AID672 (University of Pittsburgh Molecular Library Screening Center, 2007)
The list shows a part of the results. A number with no mark means an inactive call. How the calls were made is not given here.

Test: redox cycling hydrogen peroxide production, dose response, artefact control, biochemical, probe assessment (AID 672)
Conditions: Redox cycling H2O2 generation, DTT, phenol red/HRP

**Q.** Which EC50 does the source give for CCc1ccc(NC(=O)CSc2nc3ccccc3c(=O)n2CCN2CCOCC2)cc1 here?
**A.** > 50 µM
